sEH activator: soluble epoxide hydrolase activators, primary screen, biochemical, human sEH. AID 717, 2007. purified human sEH enzymatic activity, activator screen. activation, % at 2 µM. hit rate 0.04% among 91,000; in the data active = activation above about 37%
CYP2C9 inhib: blockers of cytochrome P450 2C9 activity – biochemical, luminescence, ADME assay, primary screen; P11712; CYP2C9 Supersomes, luciferin-H conversion; inhibition, % at 5 µM; hit rate 20% among 96,000;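 active = blocking of liver enzyme CYP2C9 beyond about 50% at 5 µM, limit read from the data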
Target sequence (P11712 whole entry, looked up): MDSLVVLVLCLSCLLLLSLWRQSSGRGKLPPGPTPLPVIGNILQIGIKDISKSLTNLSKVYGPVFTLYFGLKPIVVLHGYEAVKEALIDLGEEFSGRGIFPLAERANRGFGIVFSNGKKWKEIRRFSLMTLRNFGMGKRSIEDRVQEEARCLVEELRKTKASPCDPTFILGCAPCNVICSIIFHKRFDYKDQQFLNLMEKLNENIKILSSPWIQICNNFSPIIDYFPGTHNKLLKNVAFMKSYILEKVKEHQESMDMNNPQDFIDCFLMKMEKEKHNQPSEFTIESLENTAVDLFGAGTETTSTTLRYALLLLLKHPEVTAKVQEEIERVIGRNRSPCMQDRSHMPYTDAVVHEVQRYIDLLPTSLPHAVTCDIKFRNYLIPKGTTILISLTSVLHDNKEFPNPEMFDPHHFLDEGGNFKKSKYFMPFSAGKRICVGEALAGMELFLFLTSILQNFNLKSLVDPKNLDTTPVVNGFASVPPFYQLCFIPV
CYP2C19 activ: human CYP2C19 activators, primary screen, biochemical, luminescence; Cytochrome P450 2C19 (Homo sapiens), P33261; recombinant CYP2C19, luciferin-H EGE luminescence; hits give high values; 0 = fully inhibited enzyme, 1 = untreated enzyme; activation factor at 5 µM; 96,000 tested, under 10 active; AID 1025, 2008;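 active = activation factor of at least 2 at 5 µM in the primary screen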
CYP2C9 activ: human CYP2C9 activators, primary screen, biochemical, luminescence | Cytochrome P450 2C9 (Homo sapiens), P11712 | recombinant CYP2C9, luciferin-H conversion; hits give high values; factor 1 = untreated enzyme, 0 = blocked | activation factor at 5 µM | hit rate 1.4% among 96,000;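 active = activation factor of 2 or more for CYP2C9 at a 5 µM dose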
sEH inh: soluble epoxide hydrolase inhibitors, primary screen, biochemical, human sEH. Bifunctional epoxide hydrolase 2 (Homo sapiens), P34913. recombinant human sEH enzymatic activity assay. inhibition, % at 2 µM. hit rate 0.34% among 91,000; in the data active = inhibition above about 80%
CYP2C19 inhib: blockers of cytochrome P450 2C19 activity – biochemical, luminescence, ADME assay, primary screen | P33261 | inhibition, % at 5 µM | hit rate 21% among 96,000 | CYP2C19 Supersomes, luciferin-H EGE luminescence, 30 min;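 active = CYP2C19 inhibition above a set limit at 5 µM in the primary screen, cut at about 50% in these data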
Each line names hits and unclear results; the compound was inactive in the other large screens. In the library only some 27% were active in any assay of this set; here they are far more common.

Cc1ccccc1C(=O)NCc1nnc(SCC(=O)N2c3ccccc3Sc3ccccc32)n1C	none
CC(C)(C)C1CCc2c(sc(NC(=O)c3cccs3)c2C(=O)N2CCCCC2)C1 (stereo not drawn)	none
Cc1ccc2oc(=O)c3cnn(CC(=O)NC4CCCCC4C)c3c2c1 (stereo not drawn)	none
COc1ccc(NC(=O)CN2CCN(S(=O)(=O)c3ccc(C(C)C)cc3)CC2)cc1OC	none (no result: sEH activator, sEH inh)
Cn1c(=O)c2c(nc(NCc3ccccc3)n2Cc2ccc(F)cc2)n(C)c1=O	none (no result: CYP2C9 inhib, CYP2C19 activ, CYP2C9 activ, CYP2C19 inhib)
C[C@H](Nc1ncnc2sc3c(c12)CCC3)C(=O)O	none
CCOC(=O)C1=C(N)N(c2ccccc2Oc2ccccc2)C(=O)C1	CYP2C9 inhib 65, CYP2C19 inhib 78
O=C(NC1=NCCS1)c1cc(-c2ccccc2)nn1-c1ccccc1	none (no result: sEH activator, sEH inh)
N#Cc1nc(COc2ccc(Cl)cc2)oc1NCc1ccc2c(c1)OCO2	CYP2C9 inhib 84, CYP2C19 inhib 65
NS(=O)(=O)c1cccc2cccnc12	none
O=C(O)CCSCc1ccccc1F	none (no result: sEH activator, sEH inh)
Cn1c(-c2ccc(Br)o2)nc2ccccc21	CYP2C19 inhib 74.8
CC(C)CNC(=S)NNC(=O)c1ccco1	none (no result: CYP2C9 inhib, CYP2C19 activ, CYP2C9 activ, CYP2C19 inhib)
O=C(N/N=C/c1cccc(OCc2ccccc2)c1)c1cccs1	CYP2C9 inhib 83.2
O=S(=O)(c1ccccc1Cl)N1CCCC1c1nc(-c2cccc(Cl)c2)no1 (stereo not drawn)	none
COc1ccc(NC(=O)CN(C)S(=O)(=O)c2ccc(Cl)cc2)cc1Cl	none
O=C(Cc1cn2ccsc2n1)NCCc1ccc(F)cc1	CYP2C19 inhib 71.5 (no result: sEH activator, sEH inh)
c1ccc(Cn2nnnc2C(c2cccs2)N2CCSCC2)cc1 (stereo not drawn)	none (no result: CYP2C9 inhib, CYP2C19 activ, CYP2C9 activ, CYP2C19 inhib)
Cc1cccc(C)c1N(CC(=O)Nc1cc(Cl)ccc1Oc1ccccc1)S(C)(=O)=O	CYP2C9 inhib 66
COc1ccc(NC(=S)Nc2ccccc2F)c(OC)c1	none
Cc1csc(=NC(=O)c2ccccc2)n1C	none (no result: CYP2C9 inhib, CYP2C19 activ, CYP2C9 activ, CYP2C19 inhib)
CCCCOc1ccc(C(CC(=O)NC)C(=O)O)cc1 (stereo not drawn)	none
Cc1ccc(S(=O)(=O)N/N=C\c2ccc([N+](=O)[O-])o2)cc1	CYP2C9 inhib 79
O=C(Cn1cc2c(n1)CCCC2)N1CCCC1	none
Cc1ccccc1-c1nc2sc3c(c2c(=O)n1N)CCCC3	none
CCCN(CCC)CCNC(=O)C1CC(=O)N(c2ccc(OC)cc2)C1c1ccc(OC)cc1 (stereo not drawn)	none
O=S(=O)(CCc1ccccc1)N1CCOCC1	CYP2C19 inhib 70 (no result: sEH activator, sEH inh)
FC(F)(F)c1cc(-c2cccs2)nc(-n2cc(Cl)cn2)n1	none
N#Cc1ccc(Oc2cccc(C(=O)O)c2)cc1C#N	none
CCN(CC)c1ccc(NC(=O)CCCCCN2C(=O)c3ccccc3C2=O)cc1	CYP2C9 inhib 76
CCOC(=O)Cc1c(C)c2c(C)nn(-c3ccccc3)c2oc1=O	none
O=C(NCC(=O)N(Cc1cccs1)C(C(=O)NC1CCCCC1)c1cccnc1)c1ccco1 (stereo not drawn)	none (no result: CYP2C9 inhib, CYP2C19 activ, CYP2C9 activ, CYP2C19 inhib)
COC(=O)COc1ccc(S(=O)(=O)NCc2ccco2)cc1	CYP2C19 inhib 60
Cc1cc(C(=O)NCc2cc(C(=O)O)oc2C)c(C)o1	none
O=c1c2ccccc2nc(SCc2nnc(-c3ccccc3Br)o2)n1Cc1ccco1	CYP2C9 inhib 94.0, CYP2C19 inhib 75.9
COc1ccc2c(CC(=O)OCC(=O)N3CCc4ccccc43)coc2c1	none (no result: sEH activator, sEH inh)
CCOc1ccc(-c2nc(N)nc(C)c2-c2ccc(OC)c(OC)c2)c(O)c1	none
COc1cccc(Cn2nnc(C(=O)NCc3ccccc3Cl)c2N)c1	CYP2C9 activ 2.9
Cc1cccc(NC(=O)CN(c2ccc(C(C)C)cc2)S(=O)(=O)c2c(C)nn(C)c2C)n1	CYP2C9 inhib 97, CYP2C19 inhib 96
O=C(CC1N=C2c3ccccc3N=C(SCc3ccc(Cl)cc3)N2C1=O)NCc1ccco1 (stereo not drawn)	CYP2C9 inhib 72
COCCOC(=O)c1[nH]c2c(c1C)C(=O)CC(c1ccc(F)cc1)C2 (stereo not drawn)	CYP2C9 inhib 98, CYP2C19 inhib 83
C=CCn1c(SCC(=O)c2ccc(CNC(C)=O)o2)nc2scc(C3CC3)c2c1=O	CYP2C9 inhib 73, CYP2C19 inhib 57
Cc1nc(NC(=O)c2ccccc2)sc1-c1csc(NCc2ccco2)n1	CYP2C19 inhib 89
CC1(C)NC(=O)N(CCCCOc2ccc3c(c2)CCC3)C1=O	CYP2C19 inhib 78 (no result: sEH activator, sEH inh)
O=C(NCc1ccco1)c1cc(C(=O)C2CC2)c[nH]1	none
CCOC(=O)N1CCC(N2Cc3cccc(C(=O)O)c3C2=O)CC1	none (no result: sEH activator, sEH inh)
O=C(CNC(=O)C1CCCCC1)Nc1cc(Cl)cc(Cl)c1	CYP2C19 inhib 60.8
CC1(C)CC(CC(=O)O)(c2ccc(Cl)cc2)CCO1 (stereo not drawn)	none
O=C(C1CCCN(Cc2ccccc2)C1)N1CCc2ccccc2C1 (stereo not drawn)	none
Clc1ccc(-n2c(SC/C=C/c3ccccc3)nnc2-c2cccnc2)cc1	CYP2C19 inhib 56
COc1cccc(-c2csc3nnc(SCC(=O)c4ccc(NC(C)=O)cc4)n23)c1	none
COCCNC(=O)c1ccccc1NC(=O)c1ccccc1N(C)S(=O)(=O)c1ccc(C)cc1	CYP2C9 inhib 94.7, CYP2C19 inhib 84.2
CCCn1c2c(c(O)c(C(=O)Nc3ccc(OCC)cc3)c1=O)CCCC2	CYP2C9 inhib 52
O=C1/C(=C\c2ccccc2)CCc2c1[nH]c1ccccc21	CYP2C19 inhib 91
Cc1ccc(CSc2nc3ccccc3c(=O)n2CCCC(=O)NCc2ccco2)cc1	CYP2C9 inhib 98, CYP2C19 inhib 74
Cc1cc([N+](=O)[O-])nn1Cc1c(F)c(F)c(F)c(F)c1F	none
COC(=O)c1cc2c(=O)n3cccc(C)c3nc2n(Cc2cccnc2)c1=N	none (no result: sEH activator, sEH inh)
COc1ccc(/C=N/NC(=O)c2nc(-c3ccccc3)cc(-c3ccccc3)n2)cc1OC	none
CCCCn1c(SCC(=O)OCC)nnc1-c1ccoc1C	CYP2C9 inhib 55
NC(=O)COc1ccc(NC(=O)OCc2ccccc2)cc1	none

Bioassay records (PubChem)
